# Measured values published in the supplement of paper PMC12024424.
# Where a name gives a salt, the structure may show the parent alone.
# Tested on: Staphylococcus aureus Sa2 (MRSA, cystic fibrosis isolate)
# Assay: growth reduction vs untreated control (OD550); higher = stronger antibacterial activity
# Conditions: 0.1 mM; 24 h
# Experimental: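 Single-dose screen of the MedChem Express Drug Repurposing Library (0.1 mM, 1% DMSO) against planktonic MRSA S. aureus Sa2 (CF isolate) in TSB in 96-well plates, 37 °C aerobic, 24 h. Assays were run in triplicate and repeated twice.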
row,SMILES,growth reduction
1,O=C(O)c1ccc2nc(-c3cc(Cl)cc(Cl)c3)oc2c1 [Tafamidis],99.5%
2,CCCCCCCCCCCCCCCC[N+](C)(C)CCN(Cc1ccc(OC)cc1)c1ncccn1 [Thonzonium (bromide)],100%
3,CS(=O)(=O)c1cc(F)cc2c3c(n(Cc4ccc(Cl)cc4)c12)[C@@H](CC(=O)O)CC3 [Laropiprant],96.1%
4,Cc1ccc(Sc2ccccc2N2CCNCC2)c(C)c1 [Vortioxetine],100%
5,NC(=O)c1cccc2cn(-c3ccc([C@@H]4CCCNC4)cc3)nc12 [Niraparib (tosylate)],99.5%
6,COc1ccc(C(=O)NC2(C(=O)O)Cc3ccccc3C2)cc1OCCc1cccc(C)c1,90.3%
7,Cc1ccc(C(=O)Nc2ccc(CN3CCN(C)CC3)c(C(F)(F)F)c2)cc1C#Cc1cnc2cccnn12 [Ponatinib],100%
8,CCN(CC)CCNC(=O)c1c(C)[nH]c(/C=C2\C(=O)Nc3ccc(-c4csc(-c5ccccc5)n4)cc32)c1C [Amcasertib],100%
9,CC(C)(C(=O)NCC(F)(F)C(F)(F)F)C(=O)N[C@@H]1C(=O)Nc2ccccc2-c2ccccc21,100%
10,CC(C)(C)[C@@H]1NC(=O)O[C@@H]2CCC[C@H]2OC/C=C/C(F)(F)c2nc3ccccc3nc2O[C@@H]2C[C@@H](C(=O)N[C@]3(C(=O)NS(=O)(=O)C4(C)CC4)C[C@H]3C(F)F)N(C2)C1=O [Glecaprevir],100%
11,CO[C@H](C(=O)[C@@H](O)[C@@H](C)O)[C@@H]1Cc2cc3cc(O[C@H]4C[C@@H](O[C@H]5C[C@@H](O)[C@H](O)[C@@H](C)O5)[C@H](O)[C@@H](C)O4)c(C)c(O)c3c(O)c2C(=O)[C@H]1O[C@H]1C[C@@H](O[C@H]2C[C@@H](O[C@H]3C[C@](C)(O)[C@H](O)[C@@H](C)O3)[C@@H](O)[C@@H](C)O2)[C@H](O)[C@@H](C)O1 [Plicamycin],99.6%
12,C[C@]1(O)C[C@@H](c2nc(-c3ccc4ccc(-c5ccccc5)nc4c3)c3c(N)nccn32)C1 [Linsitinib],100%
13,CNC(=O)c1cc(Oc2ccc(NC(=O)Nc3ccc(Cl)c(C(F)(F)F)c3)c(F)c2)ccn1 [Regorafenib (Hydrochloride)],100%
14,Cc1ccc(Cl)c(Nc2ccccc2C(=O)O)c1Cl [Meclofenamate (sodium)],97.2%
15,Cc1ccc(C(=O)N(CCCN)[C@@H](c2oc3cc(Cl)ccc3c(=O)c2Cc2ccccc2)C(C)C)cc1,100%
16,Clc1ccc(C(Cn2ccnc2)OCc2ccc(Sc3ccccc3)cc2)c(Cl)c1 (stereo not given) [Fenticonazole (Nitrate)],100%
17,CCCCCc1ccc(C=CC(=O)Nc2ccccc2C(=O)O)cc1 [N-(p-amylcinnamoyl) Anthranilic Acid],100%
18,Cc1cc2c(F)c(Oc3ncnn4cc(OC[C@@H](C)OC(=O)[C@H](C)N)c(C)c34)ccc2[nH]1 [Brivanib (alaninate)],100%
19,CC[C@H](C)C(=O)O[C@H]1C[C@@H](C)C=C2C=C[C@H](C)[C@H](CC[C@@H]3C[C@@H](O)CC(=O)O3)[C@H]21 [Lovastatin],100%
20,CCCCc1oc2ccccc2c1C(=O)c1cc(I)c(OCCN(CC)CC)c(I)c1 [Amiodarone (hydrochloride)],100%

row,SMILES,growth reduction
1,O=c1oc2ccccc2c(O)c1Cc1c(O)c2ccccc2oc1=O [Dicoumarol],100%
2,NCCCC[C@H](NC(=O)[C@@H](NC(=O)[C@H](Cc1c[nH]c2ccccc12)NC(=O)[C@H](CCCCN)NC(=O)[C@H](CCCCN)NC(=O)[C@H](Cc1c[nH]c2ccccc12)NC(=O)[C@H](Cc1c[nH]c2ccccc12)NC(=O)[C@H](CCCCN)NC(=O)[C@@H](N)CCCCN)C(c1ccccc1)c1ccccc1)C(N)=O,100%
3,C=CC(=O)Nc1cc(Nc2nccc(-c3cn(C)c4ccccc34)n2)c(OC)cc1N(C)CCN(C)C [Osimertinib mesylate],100%
4,COC(=O)C1=C(C)NC(C)=C(C(=O)OC(C)C)C1c1cccc2nonc12 (stereo not given) [Isradipine],100%
5,C=CCNc1c(O)cc2c(O)c1C[C@@H](C)C[C@H](OC)[C@H](O)[C@@H](C)/C=C(\C)[C@H](OC(N)=O)[C@@H](OC)/C=C\C=C(/C)C(=O)N2 [Retaspimycin (Hydrochloride)],100%
6,O=C(O)C[C@H]1CCc2c1[nH]c1ccc(OCc3ccc(C4CCCC4)c(C(F)(F)F)c3)cc21 [Etrasimod],99%
7,N#Cc1ccc(Oc2ccc3c(c2)COB3O)cc1 [Crisaborole],100%
8,CS(=O)(=O)c1ccc([C@@H](O)[C@@H](CF)NC(=O)C(Cl)Cl)cc1 [Florfenicol],100%
9,CN(CCCCCCCCCCN(C)C(=O)Oc1cccc([N+](C)(C)C)c1)C(=O)Oc1cccc([N+](C)(C)C)c1 [Demecarium Bromide],100%
10,Clc1ccc(CCC(Cn2ccnc2)Sc2c(Cl)cccc2Cl)cc1 (stereo not given) [Butoconazole (nitrate)],100%
11,C=CCc1ccc(O)c(-c2cc(CC=C)ccc2O)c1 [Magnolol],100%
12,N#CC(c1ccc(Cl)cc1)c1c(Cl)cc(-n2ncc(=O)[nH]c2=O)cc1Cl (stereo not given) [Diclazuril],100%
13,C=C[C@@H]1C[C@]1(NC(=O)[C@@H]1C[C@@H]2CN1C(=O)[C@H](C(C)(C)C)NC(=O)O[C@@H]1C[C@H]1CCCCCc1nc3ccc(OC)cc3nc1O2)C(=O)NS(=O)(=O)C1CC1 [Grazoprevir hydrate],100%
14,C=C[C@@H]1C[C@]1(NC(=O)[C@@H]1C[C@@H]2CN1C(=O)[C@H](C(C)(C)C)NC(=O)O[C@@H]1C[C@H]1CCCCCc1nc3ccc(OC)cc3nc1O2)C(=O)NS(=O)(=O)C1CC1 [Grazoprevir],100%
15,COCCNCCc1cccc(Nc2ncc3c(n2)-c2ccccc2[C@H](c2ccccc2F)C3)c1 [Derazantinib],100%
16,CC(OC(=O)NCC1(CC(=O)O)CCCCC1)OC(=O)C(C)C (stereo not given) [Gabapentin enacarbil],90.4%
17,Cc1ccc(-n2[nH]c(C)c(N=Nc3cccc(-c4cccc(C(=O)O)c4)c3O)c2=O)cc1C [Eltrombopag],96.5%
18,Nc1ccn([C@@H]2O[C@H](CO)[C@@H](O)C2(F)F)c(=O)n1 [Gemcitabine (hydrochloride)],100%
19,COCCN1CCC(N(Cc2ccc(-c3ccc(C(F)(F)F)cc3)cc2)C(=O)Cn2c(SCc3cccc(F)c3F)cc(=O)c3ccccc32)CC1 [Rilapladib],100%
20,CCN(CC)CC#CCOC(=O)C(O)(c1ccccc1)C1CCCCC1 (stereo not given) [Oxybutynin (chloride)],94.3%
